# In ChEMBL document CHEMBL3988442, “University of Dundee, Small-Polar-MMV Screening Library” (2021):
# The campaign covered roughly 69,000 compounds. About 950 (1.4%) showed an effect of 50% or more. The sample holds strong results, similar compounds and a random draw of the others, so the mix is not that of the screen.
# System: Mycobacterium tuberculosis
# Assay: Cornell M. t heat shock assay; also: in the data most compounds retested in dose-response had high values
# Format: functional, organism-based
# Set-up: dose or concentration left out as unconfirmed
row,SMILES,Percent Effect [%]
1,CCc1ccc(C(C)NCc2nccn2Cc2ccccc2)o1 (stereo not drawn),91.1
2,CN(C)C(=O)Cc1ccccc1NCc1cccc(F)c1F,-10.01
3,CN1CCC(c2nc3ccc(-c4ccccc4)cn3n2)CC1.O=C(O)C(F)(F)F,-24.93
4,O=C(O)C(F)(F)F.O=C(c1ncccn1)N1CCC[C@]2(C[C@@H](Oc3ncccc3F)CO2)C1,-26.7
5,Cl.Cl.Cn1cc(C(=O)NCc2cncc3c2CCN(c2ccccn2)C3)cn1,-14.06
6,CC(Cn1cccn1)NCc1ccc(OCc2ccncc2)cc1 (stereo not drawn),-3.58
7,Cc1nc(C(Cc2ccsc2)NC(=O)CN2CCOCC2)sc1C (stereo not drawn),-3.287
8,Cc1cccc(Nc2cc(C)nc(C3CCCCN3CC(N)=O)n2)n1 (stereo not drawn),-15.32
9,COc1ccccc1C1CCN(c2ccc3cc[nH]c3n2)CC1,-1.592
10,COCCNC1(c2ccc(Cl)cc2)CCOCC1,20.91
11,COc1ccc(CN2CCC3(CC2)CCN(CCN(C)C)C3=O)cc1.O=C(O)C(F)(F)F.O=C(O)C(F)(F)F,-10.28
12,COCCCNC(=O)c1cc(-c2cnc(N(C)C)nc2)cn1CC1CC1.O=C(O)C(F)(F)F,0.3583
13,c1cnn(CC2CN(Cc3nc(-c4ccsc4)no3)CCO2)c1 (stereo not drawn),-8.346
14,Cc1ccc(CN2CCC3(C2)C(=O)N(CC(N)=O)c2ccccc23)s1 (stereo not drawn),-35.1
15,Cc1cccnc1C(Cc1ccsc1)NCc1cnc(N(C)C)nc1 (stereo not drawn),69.2
16,COc1ccccc1C(N)CC(C)C (stereo not drawn),-0.8675
17,O=C(N1CCCC1)C12CC(CN1Cc1nccs1)C2,42.03
18,Cc1cc(C2CCNCC2)nc(-c2ccsc2)n1.Cl,-13.2
19,O=C(Cc1ccccc1F)N1C[C@@H]2COC[C@]2(COc2cccnc2)C1.O=C(O)C(F)(F)F,-4.707
20,O=C(O)C(F)(F)F.O=C(c1cnccn1)N1CCC2(CC1)CCN(Cc1ccccn1)C2=O,-24.58
21,O=C(O)C(F)(F)F.O=C(O)C(F)(F)F.O=C(O)C(F)(F)F.c1cncc(CN2CCCn3nnc(CN4CCCC4)c3C2)c1,-36.4
22,CN(Cc1cccnc1)[C@@H]1CN(C(=O)c2ccno2)[C@@H]2CCCO[C@H]12.O=C(O)C(F)(F)F.O=C(O)C(F)(F)F,0.2387

row,SMILES,Percent Effect [%]
1,O=C(NC1CCCC1)[C@@H]1CN(Cc2nccs2)C[C@H]2OCC[C@H]21.O=C(O)C(F)(F)F.O=C(O)C(F)(F)F,-17.32
2,Cc1ccc(N2CC[C@@H]3[C@@H]2CCN3C(=O)Cc2cccs2)nn1.O=C(O)C(F)(F)F,1.861
3,O=C(O)C(F)(F)F.O=C(c1cscn1)N1CC[C@@H]2[C@@H]1CCN2C1CCOC1 (stereo partly drawn),5.753
4,CC(C)C(C)NC(=O)c1ncn2c1CN(C)S(=O)(=O)c1ccccc1-2.O=C(O)C(F)(F)F (stereo not drawn),-5.107
5,CC(C)Nc1cc(N2CCC(n3cc(C4CC4)nn3)CC2)ncn1,-24.54
6,CSc1nccc(-c2cccc(-c3ccn(CC4COCCO4)n3)c2)n1 (stereo not drawn),87.01
7,Cc1cc(Nc2cnccn2)nc(C2CCCN(CCO)C2)n1 (stereo not drawn),103.5
8,Nc1nccc(C2CCCN2CCc2ccccc2)n1 (stereo not drawn),10.92
9,CCCc1nc(NCCc2ccccc2)c2c(n1)c(C)nn2CC,91.68
10,Cc1cnn(CC(C)NCc2csc(-c3cnn(C)c3)n2)c1 (stereo not drawn),-23.56
11,CC(=O)N1N=C(c2ccncc2)OC1C(=O)N(C)CCc1ccccc1 (stereo not drawn),106
12,Cl.Cl.c1ccc(OC[C@@H]2CCC[C@@]23CNCCO3)nc1,-6.285
13,CCC(=O)N1C[C@@H]2CCN(c3cnccn3)C[C@@H]2C1.O=C(O)C(F)(F)F,-28.75
14,O=C(O)C(F)(F)F.c1cnc(N2CCOCC3(CN(Cc4cc[nH]n4)CCO3)C2)nc1 (stereo not drawn),-18.22
15,O=S(=O)(NCCNc1ccc(-n2cccc2)nn1)c1ccccc1,100.9
16,Cc1nc(C2(O)CCCNCC2)sc1CCOc1ccccc1Cl.Cl (stereo not drawn),-14.1
17,O=C(CCNc1ncc2c(n1)CCN2c1ccccc1)N1CCCC1,58.85
18,N#Cc1ncn(Cc2c(F)cccc2Cl)n1,-2.259
19,Cc1nc(Nc2nncs2)cc(C2CCCN2C)n1 (stereo not drawn),-13.41
20,Cc1nc(CN2CCCC2c2ccsc2)nc2ccccc12 (stereo not drawn),40.46
21,COc1ccc(CN2CCC3(CC(=O)N(c4cncnc4)C3)C2)cc1.O=C(O)C(F)(F)F (stereo not drawn),-12.31
22,Cc1ccc(N2CCC3(CCN(C(=O)c4ccnnc4)CC3)CC2)nn1.O=C(O)C(F)(F)F,-48.43

row,SMILES,Percent Effect [%]
1,COc1cc(CNC(c2ccccc2)c2nccn2C)cc(OC)c1 (stereo not drawn),110.9
2,CC(C)CCN1C[C@H]2C[C@H](C(=O)N3CCCC3)[C@@H](C1)O2.O=C(O)C(F)(F)F,37.85
3,COc1ccc(CCNC(=O)Nc2cc(C)nn2C)cc1,8.379
4,Cn1cnc2c1CCN(CCCc1ccccc1)C2,8.155
5,COC(=O)CCC(=O)N1CCCC2(CCCN2Cc2cccc(F)c2)C1.O=C(O)C(F)(F)F (stereo not drawn),3.912
6,CCCc1cc(=O)[nH]c(-n2nc(C3CC3)cc2N)n1,101.7
7,Cc1cnn(CCNCc2csc(-c3ccc(C)o3)n2)c1,64.15
8,Cc1nn(C)cc1CN1CCc2c(nc(-c3ccccn3)[nH]c2=O)C1,2.88
9,COCCn1ccnc1C1CCCN(C(=O)CSCC2CC2)C1 (stereo not drawn),75.33
10,O=C(O)C(F)(F)F.O=C(c1ccco1)N1CCCC2(CCN(c3nncs3)C2)C1 (stereo not drawn),42.37
11,CC(C)CCN1CCc2cc(C(=O)N(C)C)c(NCC3CC3)nc2CC1.O=C(O)C(F)(F)F.O=C(O)C(F)(F)F,-33.33
12,O=C(Nc1ccccc1)[C@H]1C[C@@H]2CN(S(=O)(=O)C3CC3)C[C@H]1O2,2.732
13,CN1Cc2cc(F)ccc2N(CC(C)(C)O)CCC1=O,56.09
14,CN(Cc1cc2n(n1)CCNC2)Cc1n[nH]c2c1CCC2,-1.948
15,O=C(CN1CCCC(Cn2cncn2)C1)Nc1cccnc1 (stereo not drawn),9.071
16,CO[C@H]1CCN(S(=O)(=O)c2cccnc2)[C@@H]2CN(CC3CC3)C[C@H]12.O=C(O)C(F)(F)F.O=C(O)C(F)(F)F,2.331
17,O=C(C1CCCCC1)N1C[C@@H]2CCN(c3cnccn3)C[C@@H]2C1.O=C(O)C(F)(F)F,23.71
18,COc1ccccc1CN1CC(O)CN(S(=O)(=O)C(C)C)CC1=O (stereo not drawn),61.24
19,C=C/C=c1\c(=C/C)oc2c(NCc3ccccc3)ncnc12,-0.4342
20,O=C(NCC1CC1)[C@@H]1C[C@@H]2CCN(Cc3ccoc3)C[C@@H]2O1,-11.78
21,CCNc1ccnc(N2Cc3cnc(CC(C)C)nc3C2)n1,35.37
22,Cc1nnc2n1CCN(Cc1csc(-c3ccsc3)n1)C2,-0.9289

row,SMILES,Percent Effect [%]
1,CC(C)c1n[nH]c(C(=O)Nc2cc[nH]n2)c1Br,4.113
2,COc1ncccc1CN1C[C@H]2CCN(c3ccc(C)nn3)C[C@H]2C1.O=C(O)C(F)(F)F,16.3
3,CCNC(c1ccc(Br)cc1)c1cccnc1 (stereo not drawn),0.8227
4,Cc1ccc(C(=O)Nc2c(C(=O)N(C)C)nn(C)c2C)cc1,-14.21
5,Cc1nc(C)n(CC2CCCN2Cc2cn3ccccc3n2)n1 (stereo not drawn),-6.655
6,COCCCNC(=O)Nc1ncc(-c2cccc(OC)c2)n1CCOC,-7.26
7,COc1c[nH]c(C(=O)Nc2nc(C(C)(C)C)cs2)cc1=O,39.24
8,Cc1cc(NCCc2nc(C)c[nH]2)nc(-c2ccccc2O)n1,7.352
9,CCN1Cc2cc(OC)ccc2N(CC(C)(C)O)CCC1=O,-11.62
10,CC(c1cccc(F)c1)N1CCN(Cc2nccn2C)CC1 (stereo not drawn),-12.42
11,CCC[C@]12CN3C[C@](CCC)(CN(C1)C3c1[nH]c(=O)[nH]c(=O)c1C)C2=O (stereo partly drawn),-14.28
12,CNC(=O)CCCNc1cc(C)nc2cc(C)nn12,-5.305
13,COc1ccc(Cl)cc1CNCCCn1ccnc1,13.48
14,CCN(CC)C(=O)Cn1ccc2cc(NC(=O)NC3CC3)ccc21,61.18
15,O=C(CN1CCCC1Cn1cncn1)Nc1cccnc1 (stereo not drawn),62.16
16,CN(C)C(=O)N1CCO[C@@H]2CC(COCc3cccnc3)C[C@H]21.O=C(O)C(F)(F)F (stereo partly drawn),17.51
17,CS(=O)(=O)Cc1ccccc1NCc1cc(Cl)ccc1Cl,-12.17
18,Cc1cnn(CC2CCCN2Cc2ncc(-c3ccccc3)o2)c1 (stereo not drawn),61.17
19,CN1CCN(Cn2nc(-c3cccs3)ccc2=O)CC1,6.699
20,COC(=O)N1CCN(Cc2ccccc2Cl)CC1,-12.81
21,O=C(O)C(F)(F)F.O=C(O)C(F)(F)F.c1cnc(N2CCO[C@H]3CN(CC4CC4)C[C@H]32)nc1,-34.72
22,O=C(O)C(F)(F)F.O=S1(=O)c2ccccc2C2(CCN(Cc3ccccc3)C2)N1CC1CC1 (stereo not drawn),20.71
